# PubChem BioAssay AID1722 (National Center for Advancing Translational Sciences (NCATS), 2009)
# In all, about 290,000 compounds went through this assay and fewer than 10 were called active. Calls follow the shape of the full dose curve. A selection follows.
# Target: Pyruvate kinase (Leishmania mexicana) (UniProt Q27686)
# Test: qHTS Assay for Activators of Leishmania Mexicana Pyruvate Kinase (LmPK)
# Details: purified LmPK, Kinase-Glo ATP luminescence, 1 h; series mostly up to 57.5 µM
# From the text: NIH Chemical Genomics Center [NCGC] Malcolm Walkinshaw, Hugh Morgan, Linda Gilmore University of Edinburgh, UK MLPCN Grant: 1 R03 MH085697-01 NCGC Assay Overview: Pyruvate kinase (L. Mexicana) (LmPK) enzyme was supplied as a highly purified (>95% pure) sulphate-free preparation from University of Edinburgh, UK and assayed for its ability to generate ATP from ADP using phosphoenolpyruvate (PEP) as a substrate. ATP generation was detected in a coupled reaction by luciferase-mediated luminescence, an ATP-dependent process. Pyruvate kinase substrates, PEP and ADP, were present in the assay at Km and approximately 10-fold below Km respectively. The enzyme was assayed at an intermediate level of activity to screen for both inhibitors and activators.
# NCGC Assay Protocol Summary: Three uL of enzyme mix (kept on ice) in assay buffer (50 mM Imidazole pH7.2, 50 mM KCl, 7 mM MgCl2, 0.01% Tween 20, 0.05% BSA) containing PEP (0.5 mM final concentration) and LmPK (0.1 nM final concentration) was dispensed into white solid bottom 1,536 well microtiter plates. 23 nL of compound were delivered by a pin tool and 1 uL of ADP mix in assay buffer (r.t; 0.1 mM final ADP concentration) was added. Plates were incubated at room temperature for 1 hour. Two uL of detection mix (Kinase-Glo, Promega; at 4 degree Celsius protected from light) was added and luminescence read by a ViewLux (Perkin Elmer) at 1 second exposure/plate. Data were normalized to the uninhibited and AC100 inhibition (no enzyme). To monitor activation, the first column contained a five-fold concentration of LmPK (0.5 nM).
# Pyruvate kinase (Leishmania mexicana), sequence (Q27686 whole entry, looked up): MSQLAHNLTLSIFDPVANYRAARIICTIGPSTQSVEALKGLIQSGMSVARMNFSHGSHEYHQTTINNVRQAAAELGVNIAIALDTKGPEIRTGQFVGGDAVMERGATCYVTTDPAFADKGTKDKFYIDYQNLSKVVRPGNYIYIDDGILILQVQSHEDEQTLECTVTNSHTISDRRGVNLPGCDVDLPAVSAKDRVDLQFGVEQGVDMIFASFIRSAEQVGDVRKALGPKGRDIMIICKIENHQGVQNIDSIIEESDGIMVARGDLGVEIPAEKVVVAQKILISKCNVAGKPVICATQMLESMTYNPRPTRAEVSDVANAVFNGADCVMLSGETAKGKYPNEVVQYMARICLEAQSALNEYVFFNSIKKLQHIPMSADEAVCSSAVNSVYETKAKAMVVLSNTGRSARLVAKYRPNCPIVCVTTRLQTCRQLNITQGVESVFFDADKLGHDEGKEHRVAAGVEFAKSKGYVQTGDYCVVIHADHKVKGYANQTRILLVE
row,Structure (SMILES),outcome
1,COc1ccc(-c2cn3ccc(C)cc3n2)cc1,inactive
2,Cc1cnc(NC(=O)c2ccccn2)s1,inactive
3,S=c1[nH]nc(-c2cc(-c3ccsc3)n[nH]2)n1-c1ccccc1,inactive
4,COc1ccc(C2=Nc3cc(C)ccc3OC2)cc1,inactive
5,NC(=O)Cc1ccc2sc(-c3ccccc3)nc2c1,inactive
6,CCc1ccc2nc3sc(C(=O)Nc4nnc(CC)s4)c(N)c3cc2c1,inactive
7,COc1cccc(C(=O)Nc2ccc(NC(=O)c3ccco3)cn2)c1,inactive
8,Cc1csc(NC(=O)Nc2ccccc2[N+](=O)[O-])n1,inactive
9,O=[N+]([O-])c1ccc2nc(-c3ccccn3)[nH]c2c1,inactive
10,CCOc1cnc(C(=O)NNC(=O)c2ccccc2Br)o1,inactive
11,c1ccc(CN=C2Nc3ccccc3CS2)nc1,inactive
12,C=CCn1c(-c2ccccc2OCC)n[nH]c1=S,inactive
13,COc1ccc(C(=O)Nc2ccccc2C(=O)N/N=C/c2ccc(O)c(OC)c2)cc1,inactive
14,CCOc1ccc(C(=O)Nc2cccc(SC)c2)cc1,inactive
15,O=C(Nc1ccc2c(c1)OCCO2)c1cnccn1,inactive
16,C=CCNC(=S)N1CCN(CCN=Cc2c(C)[nH]n(-c3ccc([N+](=O)[O-])cc3)c2=O)CC1,inactive
17,Cc1ccc(-n2[nH]c(C)c(/C=N/N3C(=O)c4cccc5cccc(c45)C3=O)c2=O)cc1,inactive
18,Cc1ccc(C)c2c1cc(C)c1nnc(SCC(=O)Nc3cccc(C(=O)O)c3)n12,inactive
19,Cc1ccc(NCc2n[nH]c(=S)n2-c2ccccc2)cc1Cl,inactive
20,COc1cccc(/C=N\NC(=O)C2=NNC(=O)C2C)c1O (centres undefined),inactive

row,Structure (SMILES),outcome
1,S=c1[nH]nc(-c2cccs2)n1/N=C/c1cccs1,inactive
2,CSC1=N/C(=C\C=C\c2cccs2)C(=O)S1,inactive
3,O=C(Nc1ccccc1)c1ccc2c(c1)OCO2,inactive
4,CCc1cc(-c2n[nH]c(=S)n2CC(C)C)cs1,inactive
5,Cc1[nH]n(-c2ccc([N+](=O)[O-])cc2)c(=O)c1C=NCCN1CCN(C(=O)c2ccccc2F)CC1,inactive
6,Cc1cc(C(=O)N/N=C/c2ccc(N3CCOCC3)cc2)c(C)o1,inactive
7,O=C(Nc1nc2ccccc2s1)c1ccc2c(c1)OCO2,inactive
8,O=C(Nc1ccccc1)Nc1ccccc1C(=O)NCc1ccco1,inactive
9,Cn1cccc1C(=O)Nc1nccs1,inactive
10,O=c1c2ccccc2ncn1/N=C/c1ccccc1,inactive
11,C=CCn1c(C)cc(C2=NNC(=NCC)SC2)c1C,inactive
12,c1c2c(cc3sc(N4CCCCC4)nc13)OCCO2,inactive
13,O=C1/C(=C/c2cccs2)CCc2ccccc21,inactive
14,Clc1ccc(-c2cc(-c3ccccn3)on2)c(Cl)c1,inactive
15,O=C1CSC(=S)N1/N=C/c1ccc(O)c([N+](=O)[O-])c1,inactive
16,COc1ccc(OC)c(-n2c(-c3ccn[nH]3)n[nH]c2=S)c1,inactive
17,CCn1c(CSCc2c(Cl)cccc2Cl)n[nH]c1=S,inactive
18,O=C(/C=C/c1ccc2c(c1)OCCO2)c1ccc(O)cc1,inactive
19,Cc1ccc(F)c(NC(=O)CCc2ccccc2)c1,inactive
20,COc1ccc(C(=O)/C=C/Nc2ccccn2)cc1,inactive

row,Structure (SMILES),outcome
1,Cn1cc([N+](=O)[O-])c(C(=O)Nc2ccc3c(c2)OCCO3)n1,inactive
2,c1ccc2[nH]c(-c3nc4ccccc4[nH]3)nc2c1,inactive
3,CC(=O)Oc1ccccc1C(=O)Nc1ncc([N+](=O)[O-])s1,inactive
4,O=C(c1ccc(F)cc1)n1c(=S)nc2ccccn21,inactive
5,C/C(=N\NC(=O)CC(C)C)c1c(C(F)(F)F)[nH]n(-c2nc3ccccc3s2)c1=O,inactive
6,c1ccc(-c2noc(-c3cccs3)n2)nc1,inactive
7,Cc1ccc(-c2nc3ccccc3[nH]2)cc1N,inactive
8,CCCCC(CC(C)O)c1n[nH]c(=S)n1-c1ccccc1 (centres undefined),inactive
9,COc1ccc(C(=O)Nc2ccc(F)cc2F)cc1,inactive
10,Nc1ncc(-c2cc3ccccc3oc2=O)s1,inactive
11,CN(C)CCCSc1ccccc1NC(=O)/C=C/c1ccccc1,inactive
12,COc1ccccc1-n1c(-c2cc(-c3ccco3)[nH]n2)n[nH]c1=S,inactive
13,COCn1c(COc2ccccc2)nc2ccccc21,inactive
14,N/C(=N\OC(=O)CCC1CCCCC1)c1ccccn1,inactive
15,CCCc1cc(-c2n[nH]c(=S)n2Cc2ccccc2)cs1,inactive
16,O=C(OC1CCOC1=O)c1ccc(-c2nc3ccccc3s2)s1 (centres undefined),inactive
17,COc1cccc(C(=O)c2cc3ccc(O)cc3oc2=O)c1,inactive
18,COc1cccc(-c2nc3cc(C)ccc3o2)c1,inactive
19,C=CCn1c(-c2ccc3[nH]c(C)c(C)c3c2)n[nH]c1=S,inactive
